Data reported in PubChem BioAssay (NCATS).
Records with an inconclusive call do not appear. Active and inactive are the calls of the source. Unless noted, calls come from the whole dose curve; as a rule, active = well fitted curve in the direction sought with a large enough effect; inconclusive = small, poorly fitted or top-dose-only effect, or another doubt; inactive = no such curve, though single readings can be large; an effect the other way counts as inactive or inconclusive.

Experiments:
[1] = qHTS for differential inhibitors of proliferation of Plasmodium falciparum line 7G8 (AID 1815);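 note: parasite growth measured after three days of incubation; plate controls were vehicle wells for no effect and reference inhibitor wells for full effect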
[2] = qHTS for differential inhibitors of proliferation of Plasmodium falciparum line GB4 (AID 1816); conditions: Potency: Plasmodium falciparum GB4 proliferation inhibition;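 note: parasite growth measured after 72 h incubation; 0% = vehicle DMSO and -100% = reference inhibitor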
[3] = qHTS for differential inhibitors of proliferation of Plasmodium falciparum line 3D7 (AID 1876);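 note: parasite growth measured after three days of culture; 0% = vehicle wells and -100% = reference inhibitor wells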
[4] = qHTS for differential inhibitors of proliferation of Plasmodium falciparum line D10 (AID 1877);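 note: parasites grown with compound for 72 h before DNA staining; plate controls were vehicle wells for no effect and reference inhibitor wells for full effect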
[5] = qHTS for differential inhibitors of proliferation of Plasmodium falciparum line Dd2 (AID 1882); conditions: Potency: Plasmodium falciparum Dd2 proliferation inhibition;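 note: series mostly up to about 29 µM; plate controls were DMSO vehicle for no effect and 0.29 µM artemisinin for full effect; nearly all actives have a fitted effect of over 65% in size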
In short: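 SYBR Green DNA fluorescence (ex 485, em 535 nm) after overnight lysis quantifies parasite growth; compound exposure lasted 72 h at 37 C on infected red cells at 2.5% hematocrit, 0.3% parasitemia (final). Artemisinin 0.29 uM and vehicle wells define normalization.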

[6] = qHTS for differential inhibitors of proliferation of Plasmodium falciparum line W2 (AID 1883); conditions: Potency: Plasmodium falciparum W2 proliferation inhibition;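 note: parasites grown with compound for 72 h before lysis and staining; 0% = vehicle wells and -100% = control inhibitor wells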
[7] = qHTS for differential inhibitors of proliferation of Plasmodium falciparum line HB3 (AID 1886); conditions: Potency: Plasmodium falciparum HB3 proliferation inhibition;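 note: parasites grown with compound for 72 h before SYBR Green readout; plate controls were vehicle for no effect and reference inhibitor for full effect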
[8] = qHTS Assay for Modulators of Human Peripheral Myelin Protein 22 (PMP22) Expression/Activity (AID 1967; active = well fitted curve in the direction sought with a large enough effect in the signal ratio; the % refers to the signal ratio;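 note: 0% = untreated cells and 100% end not stated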)
In short: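 Luminescence ratio of Pmp22 promoter-driven green luciferase to EF-alpha-driven red luciferase, in engineered mouse MSC80 Schwann cells, served as read-out. Compounds were incubated 24h; untreated cells defined 0% Activity; curves were classified by r2, magnitude and activity.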

[9] = target: Ferritin light chain (Equus caballus) (UniProt P02791); assay: qHTS Validation Assay for Identification of Novel General Anesthetics (AID 2323); note: series mostly up to about 77 µM; % is set by controls: 0 for no effect and ±100 for the full control effect
In short: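 Fluorescence at 535 nm (excitation 380 nm) reported loss of 1-AMA binding to horse-spleen apoferritin (10 uM) in PBS with 50% saturated 1-aminoanthracene, after 10 min room-temperature incubation with compound; values from Hill fits of normalized response.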

[10] = target: ATP-dependent DNA helicase Q1 (Homo sapiens) (UniProt P46063); assay: qHTS Validation Assay for Inhibitors of RecQ-Like Dna Helicase 1 (RECQ1) (AID 2353);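 note: plate controls were DMSO vehicle for no effect and enzyme-free control for full effect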
In short: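 RECQ1T1 50 nM; forked duplex (20 bp + 30-nt ss tails) 200 nM, ATP 2 mM final; pH 8.0, 2 mM MgCl2, 2.5 ug/ml poly(dI-dC); 15 min compound preincubation; discontinuous kinetic read over 2 h at RT.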

[11] = target: RecQ-like DNA helicase BLM (Homo sapiens) (UniProt P54132); assay: qHTS Validation Assay for Inhibitors of Bloom's syndrome helicase (BLM) (AID 2364);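 note: plate controls were DMSO vehicle for no effect and enzyme-free control for full effect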
In short: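 Forked 20-bp duplex substrate (200 nM, TAMRA/BHQ-2) plus 2 mM ATP added after 15 min compound preincubation with 50 nM enzyme, pH 8.0, poly(dI-dC) 2.5 ug/ml. Strand separation followed by fluorescence (525/598 nm) over 2 h, normalized to enzyme-free and DMSO controls.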

[12] = Validation screen for small molecules that induce DNA re-replication in MCF 10A normal breast cells (AID 463097); note: 0% is about no effect; nearly all actives have a fitted effect of over 60% in size
In short: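 Image-based qHTS: normal breast cells are incubated with compound for 48 hr, stained with Hoechst, and scanned for total nuclear fluorescence. Compounds raising the fraction of nuclei with elevated DNA content count as re-replication inducers.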

[13] = Quantitative high throughput screen for delayed death inhibitors of the malarial parasite plastid, 96 hour incubation (AID 488745);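 note: luciferase-expressing P. falciparum in erythrocytes at 2% hematocrit and 0.1% parasitemia; series mostly up to about 29 µM; % is set by controls: 0 for no effect and ±100 for the full control effect; nearly all actives have a fitted effect of over 70% in size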
In short: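 Readout is firefly luciferase luminescence from an integrated reporter in P. falciparum; lower signal marks inhibited growth. Cultures at 2% hematocrit and 0.1% parasitemia were treated with compound across two generations (96 h, 37 C, 5% CO2).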

[14] = target: M-phase phosphoprotein 8 (Homo sapiens) (UniProt Q99549); assay: qHTS Validation Assay for Inhibitors for MPP8 Chromodomain Interactions with Methylated Histone Tails (AID 488949);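 note: 50 nM MPP8 with 50 nM peptide preformed then compounds added for 30 min; AlphaScreen signal from MPP8 chromodomain bound to biotinylated H3K9me3 peptide; top concentration of the series differs between compounds; % is set by controls: 0 for no effect and ±100 for the full control effect; nearly all actives have a fitted effect of over 55% in size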
In short: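 50 nM MPP8 + 50 nM b-H3K9me3 peptide, PBS pH 7.4/0.01% Tween-20, 30 min RT; + cpd 30 min RT; + AlphaScreen donor/Ni-chelate acceptor beads 10 ug/mL final, 30 min dark; luminescence read.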

[15] = target: Thyrotropin receptor (Homo sapiens) (UniProt P16473); assay: qHTS Assay for Antagonists of the Thyroid Stimulating Hormone Receptor (AID 488980); note: series mostly up to about 58 µM; 0% is about no effect
In short: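 Readout is cAMP by HTRF competition between cellular cAMP and cAMP-d2 for a cryptate-labelled antibody. Antagonism was assessed in TSHR-transfected HEK293 cells stimulated with 4 nM TSH (EC80, final) in the presence of RO 20-1724.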

[16] = target: Thyrotropin-releasing hormone receptor (Homo sapiens) (UniProt P34981); assay: qHTS for Small Molecule Agonists and Allosteric Enhancers of Human TRH Receptor: Validation Screen for Agonists (AID 493127;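 active = calcium activation more than 3 SD above the typical response in the agonist read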;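 note: intracellular calcium rise by fluo-8 fluorescence before TRH EC20 addition; 0% is about no effect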); conditions: TRH receptor agonist cell assay; at 2 µM; active compounds read high
In short: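 Compounds are added by online pintool to dye-loaded TRHR cells while fluorescence is recorded every second. A rise in calcium signal during the agonist read marks activation; a later 10 nM TRH addition (EC20) serves the separate enhancer mode.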

[17] = target: Galactokinase (Homo sapiens) (UniProt P51570); assay: qHTS Validation Assay for Inhibitors of Human Galactokinase (GALK) (AID 493189); note: 0% is about no effect
In short: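 5 nM GALK / 100 uM galactose / 35 uM ATP, 20 mM HEPES pH8.0, 5 mM MgCl2, 60 mM NaCl, 1 mM DTT, 0.01% BSA (final). RT 1 h; Kinase-Glo Plus luminescence.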

[18] = Validation screen for small molecules that induce DNA re-replication in SW480 colon adenocarcinoma cells (AID 504364); note: 0% is about no effect
In short: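 Image-based qHTS: compounds were incubated with SW480 cells for 48 hr, nuclei stained with Hoechst, and per-nucleus fluorescence intensity scanned to flag cells with excess DNA content.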

[19] = target: DNA dC->dU-editing enzyme APOBEC-3G (Homo sapiens) (UniProt Q9HC16); assay: qHTS for inhibitors of Vif-A3G interactions: Validation (AID 588379); note: 0% is about no effect
In short: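 Yellow fluorescence (Ex 488, Em 500-530) of Vif-coexpressing HeLa A3G-eYFP cells, scanned by Acumen cytometer, reports blocked A3G degradation. Cells plated at 700/well overnight at 37 deg C before compound addition, then a further overnight compound incubation at 37 deg C.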

[20] = target: Voltage-gated inwardly rectifying potassium channel KCNH2 (Homo sapiens) (UniProt Q12809); assay: qHTS Assay for Small Molecule Inhibitors of the Human hERG Channel Activity (AID 588834);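 note: top concentration of the series differs between compounds; % is set by controls: 0 for no effect and ±100 for the full control effect; lower thallium flux fluorescence means stronger hERG block; nearly all actives have a fitted effect of over 50% in size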
In short: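 Step 1: BacMam hERG transduction of U2OS, 4 hrs RT. Step 2: overnight 37 °C, plate 2000 cells/well, 4 hr. Step 3: FluxOR load, compound 10 min, stimulate, read fluorescence.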

[21] = test system: Zika virus NS2B-NS3 protease; assay: Primary screen GU AMC qHTS for Zika virus inhibitors (AID 1347154);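 note: 0% = no-inhibitor control and -100% = no-enzyme control; nearly all actives have a fitted effect of over 70% in size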
In short: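 Fluorogenic AMC-substrate cleavage by noncovalent NS2B-NS3 protease complex (25 nM, pH 8.0 Tris buffer with Tween 20) followed for 15 minutes at room temperature (~20% conversion). Percent inhibition from ex340/em450 signal change, fitted by 4-parameter Hill equation.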

Sequence of Voltage-gated inwardly rectifying potassium channel KCNH2 (Homo sapiens) (Q12809 whole entry, looked up): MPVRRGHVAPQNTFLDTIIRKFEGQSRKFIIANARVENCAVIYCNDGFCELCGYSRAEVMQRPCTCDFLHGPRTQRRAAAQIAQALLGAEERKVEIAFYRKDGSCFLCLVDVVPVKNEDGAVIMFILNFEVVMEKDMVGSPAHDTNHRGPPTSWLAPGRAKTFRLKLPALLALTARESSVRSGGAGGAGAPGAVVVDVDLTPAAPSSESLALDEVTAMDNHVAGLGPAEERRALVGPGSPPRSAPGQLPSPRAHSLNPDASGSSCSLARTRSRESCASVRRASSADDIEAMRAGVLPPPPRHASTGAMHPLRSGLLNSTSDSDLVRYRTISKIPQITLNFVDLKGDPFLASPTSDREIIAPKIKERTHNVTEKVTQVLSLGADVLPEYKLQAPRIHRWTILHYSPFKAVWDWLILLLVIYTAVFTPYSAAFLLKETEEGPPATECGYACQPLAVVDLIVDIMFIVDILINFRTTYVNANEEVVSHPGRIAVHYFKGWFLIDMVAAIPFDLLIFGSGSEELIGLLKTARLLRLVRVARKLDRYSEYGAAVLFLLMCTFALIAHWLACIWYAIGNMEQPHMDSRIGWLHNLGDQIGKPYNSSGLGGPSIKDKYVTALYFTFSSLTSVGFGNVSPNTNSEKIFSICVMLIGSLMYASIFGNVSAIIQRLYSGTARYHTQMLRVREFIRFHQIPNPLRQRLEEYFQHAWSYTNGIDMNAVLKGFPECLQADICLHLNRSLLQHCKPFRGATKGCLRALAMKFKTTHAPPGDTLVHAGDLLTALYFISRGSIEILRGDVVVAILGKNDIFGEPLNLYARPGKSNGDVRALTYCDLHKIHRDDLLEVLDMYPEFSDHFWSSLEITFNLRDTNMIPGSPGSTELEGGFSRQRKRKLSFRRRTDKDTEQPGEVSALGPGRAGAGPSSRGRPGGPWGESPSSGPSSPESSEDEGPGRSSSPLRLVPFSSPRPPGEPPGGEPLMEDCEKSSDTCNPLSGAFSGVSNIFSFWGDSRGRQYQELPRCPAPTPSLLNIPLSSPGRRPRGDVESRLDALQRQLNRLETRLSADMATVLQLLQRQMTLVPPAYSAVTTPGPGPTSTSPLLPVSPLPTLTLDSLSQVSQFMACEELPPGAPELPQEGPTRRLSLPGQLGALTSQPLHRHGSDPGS
Sequence of Thyrotropin receptor (Homo sapiens) (P16473 whole entry, looked up): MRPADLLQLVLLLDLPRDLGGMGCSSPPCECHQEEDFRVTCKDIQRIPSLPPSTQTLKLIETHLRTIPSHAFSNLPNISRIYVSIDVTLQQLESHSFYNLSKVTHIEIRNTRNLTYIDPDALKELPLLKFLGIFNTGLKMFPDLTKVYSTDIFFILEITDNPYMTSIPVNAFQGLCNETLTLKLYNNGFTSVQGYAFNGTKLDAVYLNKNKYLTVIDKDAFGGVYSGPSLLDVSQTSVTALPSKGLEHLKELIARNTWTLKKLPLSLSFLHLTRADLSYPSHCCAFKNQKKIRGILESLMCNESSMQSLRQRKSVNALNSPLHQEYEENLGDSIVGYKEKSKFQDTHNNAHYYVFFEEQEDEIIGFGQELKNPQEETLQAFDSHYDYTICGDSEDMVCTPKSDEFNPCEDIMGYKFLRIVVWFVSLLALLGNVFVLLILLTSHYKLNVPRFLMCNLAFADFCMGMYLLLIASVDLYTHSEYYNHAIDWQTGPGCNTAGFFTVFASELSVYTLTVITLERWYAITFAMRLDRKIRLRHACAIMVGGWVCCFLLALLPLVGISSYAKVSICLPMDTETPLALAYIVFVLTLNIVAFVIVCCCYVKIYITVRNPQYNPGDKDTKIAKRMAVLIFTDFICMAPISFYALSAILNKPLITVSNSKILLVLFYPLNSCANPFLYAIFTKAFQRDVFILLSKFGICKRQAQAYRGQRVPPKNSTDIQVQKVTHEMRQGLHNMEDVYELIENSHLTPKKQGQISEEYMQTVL
Sequence of ATP-dependent DNA helicase Q1 (Homo sapiens) (P46063 whole entry, looked up): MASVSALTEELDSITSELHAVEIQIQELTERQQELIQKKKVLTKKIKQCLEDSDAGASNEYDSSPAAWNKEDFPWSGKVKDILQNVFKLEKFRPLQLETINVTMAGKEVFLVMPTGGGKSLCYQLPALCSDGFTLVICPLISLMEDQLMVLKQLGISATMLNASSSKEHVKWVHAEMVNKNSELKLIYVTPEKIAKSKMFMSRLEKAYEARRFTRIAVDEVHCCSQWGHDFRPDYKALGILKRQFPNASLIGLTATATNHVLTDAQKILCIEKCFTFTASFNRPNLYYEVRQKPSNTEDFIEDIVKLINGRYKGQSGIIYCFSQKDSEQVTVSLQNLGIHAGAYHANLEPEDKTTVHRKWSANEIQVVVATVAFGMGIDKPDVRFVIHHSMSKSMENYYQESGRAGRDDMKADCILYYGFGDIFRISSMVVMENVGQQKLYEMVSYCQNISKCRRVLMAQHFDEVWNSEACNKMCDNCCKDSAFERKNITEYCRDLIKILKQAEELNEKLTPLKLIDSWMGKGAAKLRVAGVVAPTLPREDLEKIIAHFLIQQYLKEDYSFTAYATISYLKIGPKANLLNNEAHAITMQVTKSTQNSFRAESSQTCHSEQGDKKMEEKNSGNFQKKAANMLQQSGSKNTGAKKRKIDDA
Sequence of DNA dC->dU-editing enzyme APOBEC-3G (Homo sapiens) (Q9HC16 whole entry, looked up): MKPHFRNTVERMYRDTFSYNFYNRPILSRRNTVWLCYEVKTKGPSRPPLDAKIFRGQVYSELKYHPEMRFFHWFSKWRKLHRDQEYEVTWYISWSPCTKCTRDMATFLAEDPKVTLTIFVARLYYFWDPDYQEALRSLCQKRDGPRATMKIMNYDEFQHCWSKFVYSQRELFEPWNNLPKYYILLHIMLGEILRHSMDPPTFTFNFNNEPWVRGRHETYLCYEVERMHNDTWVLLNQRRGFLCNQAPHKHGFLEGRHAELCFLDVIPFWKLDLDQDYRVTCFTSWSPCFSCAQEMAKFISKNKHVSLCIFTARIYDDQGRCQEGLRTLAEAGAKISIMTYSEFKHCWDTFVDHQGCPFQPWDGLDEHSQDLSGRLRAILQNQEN
Sequence of M-phase phosphoprotein 8 (Homo sapiens) (Q99549 whole entry, looked up): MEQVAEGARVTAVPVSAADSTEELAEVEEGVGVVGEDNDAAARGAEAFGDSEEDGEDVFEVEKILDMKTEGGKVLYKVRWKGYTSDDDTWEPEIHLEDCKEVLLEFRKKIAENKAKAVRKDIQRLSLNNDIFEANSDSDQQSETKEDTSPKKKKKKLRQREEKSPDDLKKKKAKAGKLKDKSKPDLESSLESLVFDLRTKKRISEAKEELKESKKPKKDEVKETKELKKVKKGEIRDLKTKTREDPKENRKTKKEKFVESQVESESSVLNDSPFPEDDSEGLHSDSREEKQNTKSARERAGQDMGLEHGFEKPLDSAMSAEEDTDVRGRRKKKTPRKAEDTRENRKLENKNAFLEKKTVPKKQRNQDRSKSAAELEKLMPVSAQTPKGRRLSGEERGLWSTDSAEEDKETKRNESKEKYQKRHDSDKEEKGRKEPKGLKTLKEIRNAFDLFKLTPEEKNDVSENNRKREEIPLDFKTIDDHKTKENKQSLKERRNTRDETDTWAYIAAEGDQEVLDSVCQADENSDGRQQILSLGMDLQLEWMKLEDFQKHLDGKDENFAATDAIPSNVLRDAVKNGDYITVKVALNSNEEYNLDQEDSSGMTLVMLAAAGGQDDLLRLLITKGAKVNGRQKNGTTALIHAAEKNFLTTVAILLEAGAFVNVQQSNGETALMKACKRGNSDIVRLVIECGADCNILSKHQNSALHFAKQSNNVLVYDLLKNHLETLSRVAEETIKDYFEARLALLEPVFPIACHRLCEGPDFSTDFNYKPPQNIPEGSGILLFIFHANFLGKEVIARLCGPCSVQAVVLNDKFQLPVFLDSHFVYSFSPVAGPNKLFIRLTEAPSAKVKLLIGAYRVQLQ
Sequence of Ferritin light chain (Equus caballus) (P02791 2-175 limits assumed): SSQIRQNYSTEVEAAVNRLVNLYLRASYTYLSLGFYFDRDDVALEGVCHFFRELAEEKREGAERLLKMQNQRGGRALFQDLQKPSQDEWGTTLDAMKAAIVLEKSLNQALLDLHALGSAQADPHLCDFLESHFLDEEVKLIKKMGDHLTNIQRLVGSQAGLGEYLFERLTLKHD
Sequence of Thyrotropin-releasing hormone receptor (Homo sapiens) (P34981 whole entry, looked up): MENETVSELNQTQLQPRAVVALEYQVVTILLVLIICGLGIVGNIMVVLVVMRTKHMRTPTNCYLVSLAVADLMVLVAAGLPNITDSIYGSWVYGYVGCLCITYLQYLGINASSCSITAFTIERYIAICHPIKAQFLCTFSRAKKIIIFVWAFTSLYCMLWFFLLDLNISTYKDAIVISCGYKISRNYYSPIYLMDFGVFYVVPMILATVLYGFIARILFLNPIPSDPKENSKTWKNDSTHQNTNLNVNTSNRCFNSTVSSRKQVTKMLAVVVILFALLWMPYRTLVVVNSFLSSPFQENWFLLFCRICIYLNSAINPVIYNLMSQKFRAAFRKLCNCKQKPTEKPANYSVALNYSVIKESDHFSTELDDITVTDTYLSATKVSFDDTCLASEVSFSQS
Sequence of Galactokinase (Homo sapiens) (P51570 whole entry, looked up): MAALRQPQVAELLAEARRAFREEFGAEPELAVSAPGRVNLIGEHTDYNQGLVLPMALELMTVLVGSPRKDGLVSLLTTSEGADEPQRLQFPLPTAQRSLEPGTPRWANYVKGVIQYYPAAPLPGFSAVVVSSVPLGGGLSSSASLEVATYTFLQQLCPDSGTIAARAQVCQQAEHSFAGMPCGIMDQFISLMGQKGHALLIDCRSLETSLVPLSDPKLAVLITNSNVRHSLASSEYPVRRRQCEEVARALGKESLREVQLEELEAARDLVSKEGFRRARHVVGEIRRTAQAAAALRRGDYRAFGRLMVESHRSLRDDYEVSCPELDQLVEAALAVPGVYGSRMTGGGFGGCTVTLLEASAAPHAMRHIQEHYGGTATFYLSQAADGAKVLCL

Cc1cccc(C)c1NC(=O)C[N+](C)(C)C
inactive: Potency [1] | Potency [2] | Potency [3] | Potency [4] | Potency [5] | Potency [6] | Potency [7] | outcome [8] | outcome [9] | Potency [10] | Potency [11] | Potency [12] | Potency [13] | Potency [14] | outcome [15] | activation [16] -0.0625% | outcome [17] | outcome [18] | Potency [19] | Potency [20] | Potency [21]
